# Reference: PubChem BioAssay AID624297 (National Center for Advancing Translational Sciences (NCATS), 2012)
# The whole screen tested about 340,000 compounds, of which about 6,200 (1.8%) were called active. Another 10% or so got no clear call; they are omitted. The call rests on the fitted dose curve; in most records, active means well fitted activation curve with a large enough effect; inconclusive means small, poorly fitted or top-dose-only effect; inactive means no such curve, though single readings can be large or run the other way. Only a selection was taken, and actives are over-represented in it overall.
# Experiment: A quantitative high throughput screen for small molecules that induce DNA re-replication in SW480 colon adenocarcinoma cells. Further: nearly all actives have a fitted effect of over 55% in size. On re-replication activation: % of control where 0% means no effect.
# Details: Hoechst DNA content imaging, 48 h; series mostly up to 46.1 µM; re-replication activation: at the top concentration
# Summary of the method: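 Per well, 250 cells were exposed to pinned compound for 48 hr. Nuclear DNA was visualised with Hoechst (40 min, 37 C) and total object intensity recorded by fluorescence scanning.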
# Potency means the concentration at half of the fitted maximal effect.
Structure (SMILES),re-replication activation,Potency
COc1ccc(C(=O)N/N=C2\CCS(=O)(=O)c3ccc(F)cc32)cc1OC,–,10.3 µM (active)
CC(=O)c1ccc(NC(=O)C(C)OC(=O)c2ccc(NS(=O)(=O)c3ccc4[nH]c(=O)[nH]c4c3)cc2)cc1 (stereo not drawn),-46% (inactive),–
CC(C)N(C(=O)[C@H]1C[C@H](CC(=O)NC(C)(C)C)C(=O)N2CCc3c([nH]c4ccc(Cl)cc34)[C@]12C)C(C)C,-11.9% (inactive),–
Cn1c(=S)sc2ccc3ccccc3c21,-4.54% (inactive),–
CCOc1cc(C(=O)N(Cc2ccccc2)c2ccc(C)cc2)ccc1OCC(=O)N1CCOCC1,-7.41% (inactive),–
CC/C(=C(/c1ccccc1)c1ccc(OCC[N+](C)(C)C)cc1)c1ccccc1,-5.78% (inactive),–
COc1ccc(NC(=O)Nc2ccc3c(c2)C(=O)N([C@H](C)CO)C[C@H](C)[C@@H](CN(C)C(=O)Nc2ccc4c(c2)OCO4)O3)cc1,0.217% (inactive),–
COc1cc(/C=N\NC(=O)c2nonc2N)c(OC)cc1Br,–,0.291 µM (active)
O=C(N/N=C/c1cc2c(cc1Br)OCO2)C1COc2ccccc2O1 (stereo not drawn),-2.55% (inactive),–
CC(C)(C)NS(=O)(=O)NC(=O)C1=C(N2CCCC2)COC1=O,-8.73% (inactive),–
Cc1ccc2c(c1)C1C[N+](C)(CC(=O)c3ccccc3)CCC1N2C(=O)c1ccccc1Cl (stereo not drawn),-5.17% (inactive),–
Cc1cc(-c2n[nH]c(=S)n2/N=C/C(Br)=C/c2ccccc2)n[nH]1,–,6.51 µM (active)
Cc1ccc(S(=O)(=O)N2CCC(C(=O)N3CCCCCCC3)CC2)cc1,-11.7% (inactive),–
Cc1cc(Cl)nc(NC(=O)Nc2cccc(Cl)c2)n1,-7.59% (inactive),–
O=C1OC(Cc2ccccc2)C(c2ccccc2)C1=O (stereo not drawn),-2.6% (inactive),–
CN(C(=O)COC(=O)Cn1cnc2c1c(=O)n(C)c(=O)n2C)C1(C#N)CCCCC1,5.85% (inactive),–
Cn1c(=O)[nH]c2c(c(C(=O)O)nn2C)c1=O,-4.09% (inactive),–
CC(C)(C)c1ccc(C(=O)NCCn2c(N)c(C#N)c3nc4ccccc4nc32)cc1,–,20.6 µM (active)
CC12CCC(C(=O)N(c3cccc(Cl)c3)C1=O)C2(C)C (stereo not drawn),18.4% (inactive),–
CCC(=O)Nc1sc(C(=O)N2CCCCC2)c(C)c1C#N,4.2% (inactive),–
Cc1nnc2n1N=C(c1ccccc1)CS2,-5.77% (inactive),–
O=C(COC(=O)c1cccc(Cl)c1)NC(=O)NCc1ccccc1,-1.83% (inactive),–
Oc1ccc(Br)cc1C=Nc1ccc2[nH]ncc2c1,-0.677% (inactive),–
CCOC(=O)CCCCCC(=O)Nc1ccc2c(c1)CC(=O)N([C@@H](C)CO)C[C@H](C)[C@@H](CN(C)Cc1ccccc1)O2,-13.1% (inactive),–
COc1ccc(-c2c(-c3ccc(OC)cc3O)nc(C)nc2C(F)(F)F)cc1,-1.41% (inactive),–

Structure (SMILES),re-replication activation,Potency
CCOc1ccc2nc(NCCNS(=O)(=O)c3ccccc3)c(C#N)cc2c1,–,18.4 µM (active)
O=C(NCCN1CCOCC1)c1ccc2c(c1)N(Cc1ccc(Cl)cc1)CCS2,-2.43% (inactive),–
COc1cc(C(=O)OCC(=O)NC23CC4CC(CC(C4)C2)C3)cc(OC)c1OC,-125% (inactive),–
CC(C)(C)c1nnc2sc(SCC(O)=C(C#N)c3nc4ccccc4[nH]3)nn2c1=O,-1.77% (inactive),–
C[C@H](CO)N1C[C@H](C)[C@H](CN(C)CC2CC2)Oc2ccc(NC(=O)CCN3CCOCC3)cc2C1=O,5.51% (inactive),–
COCC(C)n1c(SCC(=O)NC2CCCCC2C)nc2ccccc2c1=O (stereo not drawn),3.05% (inactive),–
COc1ccc2oc(=O)cc(-c3cc4ccccc4o3)c2c1,28.5% (inactive),–
COCC(=O)N=Nc1c(O)[nH]c2ccccc12,-7.74% (inactive),–
CC(C)N(C(=O)[C@H]1C[C@H](CC(=O)NCCC2=CCCCC2)C(=O)N2CCc3c([nH]c4cc(CCC(=O)N(C)C)ccc34)[C@]12C)C(C)C,1.7% (inactive),–
CCOc1ccc(C(=O)Nc2cc(OC)ccc2OC)cc1,-6% (inactive),–
O=C(CSc1ncnc2sccc12)NC1CCS(=O)(=O)C1 (stereo not drawn),0.0411% (inactive),–
COc1ccc(NC(=O)/C(N=Nc2cccc(S(=O)(=O)Nc3ccc(SC(F)F)cc3)c2)=C(\C)O)cc1,-12.2% (inactive),–
O=C(NCC(c1cccs1)N1CCOCC1)c1cc(-c2ccccn2)nc2ccccc12 (stereo not drawn),1.98% (inactive),–
Cc1cc(C)nc(SCC(=O)c2ccc(Cl)cc2)n1,-3.92% (inactive),–
CN(CC(=O)O)C(=O)c1ccccc1,-2.02% (inactive),–
N#Cc1cccc(NC(=O)COC(=O)c2ccccc2C(=O)c2ccc(Cl)c([N+](=O)[O-])c2)c1,17.9% (inactive),–
O=[N+]([O-])c1ccccc1/C=C/CN1CCCC(CO)C1 (stereo not drawn),-0.185% (inactive),–
O=C(Nc1cccc(S(=O)(=O)N2CCCC2)c1)c1cncc(Br)c1,-1.35% (inactive),–
COc1ccc(/C=C/C(=O)OCC(=O)N2CCN(S(=O)(=O)c3ccc(C)cc3C)CC2)cc1OC,-1.7% (inactive),–
CCOc1ccc(-n2c(O)c(/C=N/c3ccnn3Cc3ccncc3)c3ccccc3c2=O)cc1,–,20.6 µM (active)
COc1ccccc1NC(=O)CSc1nc2sc3c(c2c(=O)n1-c1ccccc1)CCN(C)C3,-6.29% (inactive),–
COc1ccc(/C=N/NC(=O)C2CC2)c(OC)c1OC,29.6% (inactive),–
Oc1ccccc1CN1CCN(C(c2ccccc2)c2ccccc2)CC1,2.09% (inactive),–
O=C(Nc1cccc(S(=O)(=O)N2CCCCC2)c1)c1cncc(Br)c1,-0.964% (inactive),–
CCN1CCN(c2cc3nc(C)n(Cc4ccccc4)c(=O)c3cc2NC(=O)c2ccccc2F)CC1,–,8.2 µM (active)

Structure (SMILES),re-replication activation,Potency
O=C(N/N=C/c1c[nH]c2ccccc12)c1ccccc1O,-1.5% (inactive),–
CCOC(=O)N1CCN(C(=O)c2ccccc2N(Cc2ccccc2)S(=O)(=O)c2ccc(OC)cc2)CC1,–,14.6 µM (active)
CC1=CC(C)(C)Nc2ccc(OC(=O)CN3C(=O)C4CCCCC4C3=O)cc21 (stereo not drawn),–,20.6 µM (active)
CC/C(=C\c1ccc(Cl)cc1)c1ccncc1,-2.36% (inactive),–
OC(COc1ccccc1)CN1CCN(c2cccc(Cl)c2)CC1 (stereo not drawn),6.18% (inactive),–
CC[C@]1(C(=O)OC)[C@H]2C(=O)N(Cc3ccccc3)C(=O)[C@H]2[C@H]2CN=C(SCc3ccc(Cl)cc3)N21,-1.04% (inactive),–
Cc1cccc(Nc2nc3c(S(=O)(=O)c4ccccc4)nnn3c3ccccc23)c1C,0.398% (inactive),–
Cc1cccc(N(C)C(=O)c2cc3c(=O)[nH]c4ccc(C)cc4c3s2)c1,–,9.2 µM (active)
CC1CCCCC1NC(=O)COc1ccc(C#N)cc1 (stereo not drawn),13.5% (inactive),–
CCOC(=O)C1=C(C)c2ccccc2OC1C(=O)OCC (stereo not drawn),1.25% (inactive),–
Nc1ncnc2c1ncn2[C@@H]1O[C@H](CNS(=O)(=O)c2ccc(-c3ccno3)s2)[C@@H](O)[C@H]1O,3.48% (inactive),–
CCOc1cc(-c2cc(-c3ccc(NC(C)=O)cc3)nc(N)c2C#N)ccc1O,15.1% (inactive),–
CCCCN(C(=O)c1cccc(N2C(=O)c3ccccc3C2=O)c1)c1c(N)n(CCCC)c(=O)[nH]c1=O,-14.2% (inactive),–
COc1ccc(Cn2c(=S)[nH]c3cc(C(=O)NCCCN4CCOCC4)ccc3c2=O)cc1,-8.9% (inactive),–
Cc1nc2ccc(NC(=O)c3cccc(S(=O)(=O)N4CCOCC4)c3)cc2s1,3.07% (inactive),–
CC[C@]12c3[nH]c4ccc(OC)cc4c3CCN1C(=O)C(CC(=O)NCCN1CCOCC1)C[C@@H]2C(=O)N1CCN(C(=O)C2CC2)CC1 (stereo partly drawn),11.8% (inactive),–
COc1ccc2oc(N)nc2c1,-6.24% (inactive),–
C/C(=N\Nc1cccc(C(=O)O)c1)c1ccc2c(c1)Nc1ccccc1S2,–,8.2 µM (active)
CCOc1ccc2nc(NC(=O)CSc3nc4c(c(=O)n(C)c(=O)n4C)n3CC)sc2c1,-4.89% (inactive),–
COc1ccccc1-n1c(CNC(=O)c2ccccc2)nnc1SCC(=O)Nc1nnc(C)s1,-1.1% (inactive),–
CSc1ncccc1C(=O)NCC(c1ccco1)N1CCCCC1 (stereo not drawn),0.306% (inactive),–
COc1ccc(CNC(=O)COC(=O)C(CCSC)N2C(=O)c3ccccc3C2=O)cc1 (stereo not drawn),9.91% (inactive),–
COCCN(C(=O)CSCc1ccc(C)cc1)c1c(N)n(CC(C)C)c(=O)[nH]c1=O,-13.4% (inactive),–
COc1cc(OC)cc(-c2c(C#Cc3ccsc3)c3cc(-c4ccc(OC)cc4F)ccc3n2C)c1,23.7% (inactive),–
CCn1c(=S)[nH]c2cc(S(=O)(=O)N3CCOCC3)ccc21,-6.64% (inactive),–

Structure (SMILES),re-replication activation,Potency
CN(CCc1ccccc1)C(=O)c1cccc(NC(=O)Cc2ccc([N+](=O)[O-])cc2)c1,-7.8% (inactive),–
C[C@@H](NC(=O)OC(C)(C)C)c1nnc(S(=O)(=O)Cc2ccccc2)o1,–,13 µM (active)
CC(C)(C)c1ccc(C(=O)NCc2ccco2)cc1,-17.2% (inactive),–
COc1cc(C(=O)N2CCN(S(=O)(=O)c3ccc(C(C)C)cc3)CC2)ccc1OCC(=O)N1CCOCC1,-23.8% (inactive),–
NN=C(NN=Cc1ccccc1)c1ccccc1,-1.92% (inactive),–
COc1ccc(C2=Nn3c(nnc3-c3ccccc3OC)SC2)cc1OC1CCCC1,–,2.31 µM (active)
CN(C(=O)c1cccc(NC(=O)Cc2ccc(NC(=O)C3CCCN(C(=O)C4CC4)C3)cc2)c1)C1CC1 (stereo not drawn),-35.3% (inactive),–
c1ccc(-n2nnnc2NC2CCCCCC2)cc1,–,3.66 µM (active)
Cc1ccc(C(C(=O)NCC2CCCO2)N(C(=O)c2snc(C(N)=O)c2N)c2ccc(C(C)C)cc2)o1 (stereo not drawn),–,18.4 µM (active)
COc1ccc(/C=C2\SC(=S)N(CCC(=O)Nc3ccccn3)C2=O)cc1OC,-27.7% (inactive),–
CCOc1ccc2nc(NC(=O)c3cc([N+](=O)[O-])ccc3N3CCOCC3)sc2c1,0.212% (inactive),–
CCC1=Nc2cc(C(=O)NCCCN3CCOCC3)ccc2Sc2ccc(Br)cc21,14.9% (inactive),–
O=C(NOCc1ccccc1)c1cccc([N+](=O)[O-])c1,-38.1% (inactive),–
CC1=Nn2c(nnc2-c2ccccc2)SC1,2.75% (inactive),–
CC(=O)C[C@H](O)CC(=O)[C@@H]1OC(=O)[C@@H](C)C/C=C\Cc2ccccc21,-6.79% (inactive),–
O=[N+]([O-])c1ccccc1S(=O)(=O)Nc1cccc2cccnc12,–,13 µM (active)
C=CCN(CC=C)S(=O)(=O)c1ccc(C(=O)Nc2sc3c(c2C(N)=O)CCCCC3)cc1,–,9.2 µM (active)
S=c1[nH]nc(-c2cccs2)n1/N=C/c1cccs1,-91% (inactive),–
Nc1cc2c(cc1Br)-c1ccc(F)cc1C2=O,-4.87% (inactive),–
Cc1cc(NC(=O)C(C)SCC(=O)Nc2cccc(S(=O)(=O)N3CCCCCC3)c2)no1 (stereo not drawn),-4.77% (inactive),–
COc1ccc(C(CCN(Cc2ccc(OC)c(OC)c2)C(=O)CCl)c2ccccc2)cc1 (stereo not drawn),–,23.1 µM (active)
CCOC(=O)CCC(NC(=O)c1ccc(CNc2nc3cc(C(F)(F)F)ccc3nc2C(=O)OCC)cc1)C(=O)OCC (stereo not drawn),0.999% (inactive),–
COc1ccccc1NC(=O)CN(c1ccccc1OC)S(=O)(=O)c1ccccc1,-10.6% (inactive),–
